These results are taken from PubChem BioAssay AID624256 (NMMLSC, 2012).

Structures are written as SMILES. About 3,700 (1%) of roughly 360,000 compounds were called active. Inconclusive results (about 2%) are left out.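 Rule for the calls: active = normalized GFP-positive differentiation at or above the plate's own cutoff, the solvent-only control mean plus 3 SD; inconclusive = no clear call, values can overlap the other calls; inactive = the rest.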 The sample as a whole holds a higher share of actives than the screen did.

The experiment in a line: induction of myeloid progenitor differentiation, primary screen, cell-based, flow cytometry, MLPCN library (AID 624256).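 For GFP+ MAC1+ double positive: cells exposed to compound for four days before flow analysis.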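 For normalized GFP-positive differentiation: cells exposed to compound for four days before flow analysis; 0% = DMSO wells and 100% = fulvestrant positive control at 5 µM.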 Conditions: ER-HoxA9 myeloid progenitors, lysozyme-GFP differentiation, at 10 µM; GFP+ MAC1+ double positive: measured here: differentiation confirmed by MAC1 staining, stronger effect = higher value; normalized GFP-positive differentiation: stronger effect = higher value. Background: Flow cytometry measures light scatter and fluorescence of single cells or particles in a stream.
For `COc1ccc(S(=O)(=O)N2CCOCC2)cc1C(=O)NC1CCCCC1`, the GFP+ MAC1+ double positive stood at 0.6% and the compound was called inactive.
As to `Oc1cccc2cc(-c3ccncc3)cnc12`, the GFP+ MAC1+ double positive turned out to be 0.7% and the result was inactive.
For `CC(C(=O)O)N1C(=O)c2cccc3cccc1c23` (stereo unspecified), in that order: 1.4% and “inactive”.
For `CCC(CC)C(C(=O)NC1CCCC1)N1CCN(c2cc(C)nc3ccccc23)CC1` (stereo unspecified) the same measures were 1.2% and “inactive”.
Regarding `COc1cnc(-c2ccccn2)nc1Oc1ccc(C(C)(C)C)cc1`, the GFP+ MAC1+ double positive amounted to 12.1% and the normalized GFP-positive differentiation was 308% (active).
In the case of `Cc1cc2c(cc1C)N1C(=O)c3cc4ccccc4cc3NC(=O)C1C(=O)N2` (stereo unspecified), the GFP+ MAC1+ double positive turned out to be 1.5% and the result was inactive.
Take `O=C(COC(=O)Cn1cnc2ccccc2c1=O)NCc1ccccc1Cl`: the GFP+ MAC1+ double positive came to 0.9% and the compound was classed as inactive.
Turning to `COc1ccc(-c2[nH][nH]c(=O)c2NC(=O)c2ccc([N+](=O)[O-])cc2)cc1`, the GFP+ MAC1+ double positive was 0.8% and the compound was classed as inactive.
For `CC1(C)OC(=O)C2=C(C[C@@H](C3CCCC3)O[C@@H]2c2ccc(Cl)cc2)O1` the same measures were 1.8% and “inactive”.
For `CO[C@@H]1CN(C)C(=O)c2cc(NC(=O)C3CC3)ccc2OC[C@H](C)N(C(=O)CN2CCOCC2)C[C@@H]1C`, in that order: 1.2% and “inactive”.
For the compound `NCCCNC(=S)NCCCN(Cc1ccc(Cl)cc1)c1ccc(Br)cn1`, the GFP+ MAC1+ double positive came to 0.9% and the outcome was inactive.
`O=C(CC[C@H]1O[C@@H](n2ccc(=O)[nH]c2=O)[C@H](O)[C@@H]1O)N[C@H](Cc1ccccc1)C(=O)NCCCN1CCCC1=O`: the GFP+ MAC1+ double positive was determined as 0.7% and the call was inactive.
Turning to `CN(C)CCCNC(=O)/C=C/c1ccc(OCc2c(F)cccc2Cl)cc1`, the GFP+ MAC1+ double positive is 0.3% and the compound was called inactive.
For `COc1ccc(NC(=O)/C(C#N)=C\c2cc(OC)c(OCc3ccc(C(=O)O)cc3)cc2Br)cc1`, in that order: 0.2% and “inactive”.
As for `Clc1ccc(-n2nnnc2-c2cnc(-c3ccccn3)nc2-c2cccs2)cc1`, the GFP+ MAC1+ double positive amounted to 0.7% and the compound was called inactive.
As to `CCOC(=O)N1CCN(C(=O)c2cc3c(-c4ccc(Cl)cc4)nn(C)c3s2)CC1`, the GFP+ MAC1+ double positive is 33.3% and the normalized GFP-positive differentiation is 83.1% (active).
For `Cc1c(-c2ccccc2)cn2c1-c1ccc(C)n1CC2`, the GFP+ MAC1+ double positive was determined as 1.4% and the normalized GFP-positive differentiation is 31.7% (active).
`O=S1(=O)CC(N2CCN(CCO)CC2)CN1C1CCCC1` (stereo unspecified): the GFP+ MAC1+ double positive amounted to 1% and the compound was classed as inactive.
For the compound `O=C(CN1CCN(C(=O)c2ccco2)CC1)Nc1ccc(Cl)c(C(F)(F)F)c1`, the GFP+ MAC1+ double positive is 0.9% and the compound was called inactive.
For `Cc1ccc(S(=O)(=O)N2CC3C(=O)C[C@@H](c4ccccc4Cl)N(S(=O)(=O)c4ccc(C)cc4)C3CC2c2ccccc2)cc1` (stereo partly specified) the same measures were 1.9% and “inactive”.
For `CCOc1ccc(/C=C(/C#N)c2nnc(N3CCOCC3)n2-c2ccccc2)cc1OC` the same measures were 0.8% and “inactive”.
As to `Cc1cc(C)c2nc3nc(C)cc(C)c3c(N)c2c1`, the GFP+ MAC1+ double positive is 2.1% and the normalized GFP-positive differentiation is 151% (active).
Regarding `CC(C)CNC(=O)COC(=O)/C=C/c1ccco1`, the GFP+ MAC1+ double positive came to 0.7% and the outcome was inactive.
Take `CCCCn1c(N)c(N(CCOC)C(=O)c2cccc(S(=O)(=O)N(C)c3ccccc3)c2)c(=O)[nH]c1=O`: the GFP+ MAC1+ double positive was 1.3% and the normalized GFP-positive differentiation is 16.7% (active).
Turning to `Clc1cccc(Cc2c(-c3cccc(Cl)c3)nc3ccc(Cl)cn23)c1`, the GFP+ MAC1+ double positive was 0.4% and the result was inactive.
With `CCOC(=O)[C@H]1Nc2ccc(Cl)cc2[C@@H]2[C@H]1C1CC(c3ccccc31)N2C(=O)OCc1ccccc1` (stereo partly specified), the GFP+ MAC1+ double positive amounted to 1% and the outcome was inactive.
For `COCOc1cccc(CN2CCC(C)(Oc3ccc(SC)cc3)C2)c1` (stereo unspecified), in that order: 0.7% and “inactive”.
As for `CCOC(=O)[C@]12CCC=C1N(Cc1cccc3ccccc13)C(=O)[C@H](CC(=O)NCc1cccc(C(F)(F)F)c1)C2`, the GFP+ MAC1+ double positive was 0.3% and the compound was classed as inactive.
For `COc1ccccc1C(=O)OCC(=O)Nc1cccc(S(=O)(=O)NC2=NCCCCC2)c1`, in that order: 1.4% and “inactive”.
As for `COc1ccc(/C=C/C(=O)c2c(O)cc(OC)cc2OC)cc1`, the GFP+ MAC1+ double positive was determined as 1.7% and the outcome was inactive.
For `NC(c1csc(NC(=O)Nc2cccc(C(F)(F)F)c2)n1)C1CCCCC1` (stereo unspecified) the same measures were 1.4% and “inactive”.
For `CCCOC(=O)Cc1c(O)c2ccccc2[nH]c1=O`, in that order: 0.6% and “inactive”.
For `O=C(COC(=O)c1ccccc1O)NCc1ccco1` the same measures were 0.8% and “inactive”.
Regarding `COC(=O)[C@@]12C[C@@H](CC(=O)NCCCCc3ccccc3)C(=O)N(Cc3ccccc3)C1=CCC(C)(C)C2`, the GFP+ MAC1+ double positive was found to be 3.1% and the compound was classed as inactive.
In the case of `CCCCCCc1cc2cc(-c3nnc(-c4ccccc4)o3)c(=O)oc2cc1O`, the GFP+ MAC1+ double positive worked out at 56.6% and the normalized GFP-positive differentiation was 197% (active).
Consider `CCc1c(C)sc(NC(=O)c2cccs2)c1C(N)=O`, for which the GFP+ MAC1+ double positive was found to be 7.9% and the normalized GFP-positive differentiation was 14.1% (active).
In the case of `O=C(CCCN1C(=O)CCC1=O)Nc1ccc(Cl)c(C(F)(F)F)c1`, the GFP+ MAC1+ double positive is 8.3% and the normalized GFP-positive differentiation is 22.8% (active).
For `COc1ccc(NC(=O)Nc2ccc3c(c2)C(=O)N([C@H](C)CO)C[C@H](C)[C@@H](CN(C)C(=O)Nc2ccc4c(c2)OCO4)O3)cc1`, the GFP+ MAC1+ double positive amounted to 2.5% and the result was inactive.
For the compound `N#Cc1ccc(-c2nc3c(Cl)cc(C(F)(F)F)cn3c2Cc2ccccc2C(F)(F)F)cc1`, the GFP+ MAC1+ double positive was found to be 1.3% and the call was inactive.
As to `CCOC(=O)N1CCN(C(=O)C[C@@H]2C[C@@]3(C(=O)OC)CC(C)(C)CC=C3N(Cc3ccco3)C2=O)CC1`, the GFP+ MAC1+ double positive was found to be 1.2% and the compound was called inactive.
For `NC(Cc1ccc(F)cc1)c1csc(Nc2nncc3ccccc23)n1` (stereo unspecified), in that order: 0.8% and “inactive”.
For `CCOC(=O)CNC(=O)c1nn(-c2cccc(OC)c2)c(=O)c2ccccc12` the same measures were 0.7% and “inactive”.
On to `O=C(CCC(=O)c1ccccc1)NCc1cccc(C(F)(F)F)c1`, for which the GFP+ MAC1+ double positive came to 0.7% and the compound was called inactive.
